Experimental data reported in paper PMC12820563, “FoxP3 forms a head-to-head dimer in vivo and stabilizes its multimerization on adjacent microsatellites”.
In all, about 16,000 sequences were measured (“rpm ratio (pull-down/input)”: median about 0.5, highest 2% from about 5.5 on). The list comes from a sample in which the highest values are over-represented; it also holds similar and randomly drawn sequences.

These sequences were tested against T1, MBP-FoxP3dN (Mus musculus, UniProt Q99JB6 188-423) (assay: PD-seq (MBP pull-down with sequencing); 20 mM Tris-HCl pH 7.5, 100 mM NaCl, 1.5 mM MgCl2, 0.4 uM protein, 0.1 uM dsDNA library, 30 min, room temperature, amylose pull-down; high values mean tight binding). Conditions: protein: recombinant; tags: His6-MBP; chain copies: 2; dsDNA, one strand shown.
T1 sequence: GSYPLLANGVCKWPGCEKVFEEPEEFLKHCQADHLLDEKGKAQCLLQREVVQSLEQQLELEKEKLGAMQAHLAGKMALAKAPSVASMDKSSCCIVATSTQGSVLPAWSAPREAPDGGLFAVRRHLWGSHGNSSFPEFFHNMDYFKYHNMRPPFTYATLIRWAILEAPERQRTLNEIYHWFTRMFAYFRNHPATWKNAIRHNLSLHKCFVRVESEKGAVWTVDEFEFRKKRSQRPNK
Summary of the method: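 In Tris pH 7.5 buffer with NaCl and MgCl2, 0.4 µM His6-MBP-tagged mouse FoxP3 or FoxP1 fragment lacking the N-terminus, from E. coli, met 0.1 µM Klenow-filled double-stranded degenerate DNA library for 30 min at room temperature. Three washes on amylose resin followed capture of the complexes, then proteinase K release of DNA, PCR barcoding and Illumina sequencing. Binding is taken as pooled-replicate reads-per-million enrichment of pull-down relative to input.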

Compared with “GATGATTGTTCTCCCAGCTGATGAATTACCTGCTTCGAGTAAACAAATTTTCCTAATCTTTCTGTTCAAGCGCCATCTAC”, “GATGATTGTTCTCCCAGCTGATGAATTTCACGGCTCGAGTAAACAAATTTTCCTAATCTTTCTGTTCAAGCGCCATCTAC” is lower in binding signal: 0.326 RPM ratio (pull-down/input) for the first, 0.24 RPM ratio (pull-down/input) for the second.

Compared with “GATGATTGTTCTCCCAGCTGATGAATTGTGGTACTCGAGTAAACAAATTTTCCTAATCTTTCTGTTCAAGCGCCATCTAC”, “GATGATTGTTCTCCCAGCTGATGAATTGTTCCATTCGAGTAAACAAATTTTCCTAATCTTTCTGTTCAAGCGCCATCTAC” is lower in binding signal: 1.06 RPM ratio (pull-down/input) for the first, 0.579 RPM ratio (pull-down/input) for the second.

Going from “GATGATTGTTCTCCCAGCTGATGAATTAACGGGTTCGAGTAAACAAATTTTCCTAATCTTTCTGTTCAAGCGCCATCTAC” to “GATGATTGTTCTCCCAGCTGATGAATTCCAAATCTCGAGTAAACAAATTTTCCTAATCTTTCTGTTCAAGCGCCATCTAC”, the binding signal falls from 0.329 RPM ratio (pull-down/input) to 0.26 RPM ratio (pull-down/input).

Compared with “GATGATTGTTCTCCCAGCTGATGAATTTGTAATGTCGAGTAAACAAATTTTCCTAATCTTTCTGTTCAAGCGCCATCTAC”, “GATGATTGTTCTCCCAGCTGATGAATTATACACGTCGAGTAAACAAATTTTCCTAATCTTTCTGTTCAAGCGCCATCTAC” is lower in binding signal: 3.87 RPM ratio (pull-down/input) for the first, 0.65 RPM ratio (pull-down/input) for the second.

First: GATGATTGTTCTCCCAGCTGATGAATTACGAAAGTCGAGTAAACAAATTTTCCTAATCTTTCTGTTCAAGCGCCATCTAC
Second: GATGATTGTTCTCCCAGCTGATGAATTTATTTGTTCGAGTAAACAAATTTTCCTAATCTTTCTGTTCAAGCGCCATCTAC
The binding signal of the first is lower: 0.214 RPM ratio (pull-down/input) for the first, 6.33 RPM ratio (pull-down/input) for the second.

Compared with “GATGATTGTTCTCCCAGCTGATGAATTTTTTATTTCGAGTAAACAAATTTTCCTAATCTTTCTGTTCAAGCGCCATCTAC”, “GATGATTGTTCTCCCAGCTGATGAATTGATTTATTCGAGTAAACAAATTTTCCTAATCTTTCTGTTCAAGCGCCATCTAC” is higher in binding signal: 0.301 RPM ratio (pull-down/input) for the first, 2.58 RPM ratio (pull-down/input) for the second.

First: GATGATTGTTCTCCCAGCTGATGAATTTTTATTTTCGAGTAAACAAATTTTCCTAATCTTTCTGTTCAAGCGCCATCTAC
Second: GATGATTGTTCTCCCAGCTGATGAATTATTTTATTCGAGTAAACAAATTTTCCTAATCTTTCTGTTCAAGCGCCATCTAC
The binding signal of the first is higher: 0.838 RPM ratio (pull-down/input) for the first, 0.489 RPM ratio (pull-down/input) for the second.

First: GATGATTGTTCTCCCAGCTGATGAATTCTTTTATTCGAGTAAACAAATTTTCCTAATCTTTCTGTTCAAGCGCCATCTAC
Second: GATGATTGTTCTCCCAGCTGATGAATTTTATTGTTCGAGTAAACAAATTTTCCTAATCTTTCTGTTCAAGCGCCATCTAC
The binding signal of the first is lower: 0.35 RPM ratio (pull-down/input) for the first, 6.02 RPM ratio (pull-down/input) for the second.

Going from “GATGATTGTTCTCCCAGCTGATGAATTTATTGATTCGAGTAAACAAATTTTCCTAATCTTTCTGTTCAAGCGCCATCTAC” to “GATGATTGTTCTCCCAGCTGATGAATTTTATTATTCGAGTAAACAAATTTTCCTAATCTTTCTGTTCAAGCGCCATCTAC”, the binding signal falls from 5.78 RPM ratio (pull-down/input) to 5.53 RPM ratio (pull-down/input).

First: GATGATTGTTCTCCCAGCTGATGAATTTATTTTTTCGAGTAAACAAATTTTCCTAATCTTTCTGTTCAAGCGCCATCTAC
Second: GATGATTGTTCTCCCAGCTGATGAATTAATTTATTCGAGTAAACAAATTTTCCTAATCTTTCTGTTCAAGCGCCATCTAC
The binding signal of the first is higher: 4.63 RPM ratio (pull-down/input) for the first, 2.61 RPM ratio (pull-down/input) for the second.

First: GATGATTGTTCTCCCAGCTGATGAATTTTATTTTTCGAGTAAACAAATTTTCCTAATCTTTCTGTTCAAGCGCCATCTAC
Second: GATGATTGTTCTCCCAGCTGATGAATTACGTGCCTCGAGTAAACAAATTTTCCTAATCTTTCTGTTCAAGCGCCATCTAC
The binding signal of the first is higher: 4.17 RPM ratio (pull-down/input) for the first, 0.855 RPM ratio (pull-down/input) for the second.

Going from “GATGATTGTTCTCCCAGCTGATGAATTGGTCCACTCGAGTAAACAAATTTTCCTAATCTTTCTGTTCAAGCGCCATCTAC” to “GATGATTGTTCTCCCAGCTGATGAATTACTGAGCTCGAGTAAACAAATTTTCCTAATCTTTCTGTTCAAGCGCCATCTAC”, the binding signal falls from 0.387 RPM ratio (pull-down/input) to 0.258 RPM ratio (pull-down/input).

First: GATGATTGTTCTCCCAGCTGATGAATTAACACCTTCGAGTAAACAAATTTTCCTAATCTTTCTGTTCAAGCGCCATCTAC
Second: GATGATTGTTCTCCCAGCTGATGAATTCTTTACGTCGAGTAAACAAATTTTCCTAATCTTTCTGTTCAAGCGCCATCTAC
The binding signal of the first is higher: 0.408 RPM ratio (pull-down/input) for the first, 0.372 RPM ratio (pull-down/input) for the second.

First: GATGATTGTTCTCCCAGCTGATGAATTGTAGCGGTCGAGTAAACAAATTTTCCTAATCTTTCTGTTCAAGCGCCATCTAC
Second: GATGATTGTTCTCCCAGCTGATGAATTTAATACATCGAGTAAACAAATTTTCCTAATCTTTCTGTTCAAGCGCCATCTAC
The binding signal of the first is lower: 0.618 RPM ratio (pull-down/input) for the first, 0.619 RPM ratio (pull-down/input) for the second.

Compared with “GATGATTGTTCTCCCAGCTGATGAATTGTAACCGTCGAGTAAACAAATTTTCCTAATCTTTCTGTTCAAGCGCCATCTAC”, “GATGATTGTTCTCCCAGCTGATGAATTTGTATTATCGAGTAAACAAATTTTCCTAATCTTTCTGTTCAAGCGCCATCTAC” is higher in binding signal: 0.518 RPM ratio (pull-down/input) for the first, 5.3 RPM ratio (pull-down/input) for the second.

“GATGATTGTTCTCCCAGCTGATGAATTTTTATTATCGAGTAAACAAATTTTCCTAATCTTTCTGTTCAAGCGCCATCTAC” was tested, and the binding signal was 0.779 RPM ratio (pull-down/input).
